Bioassay records as filed in PubChem BioAssay.
VP16 counter – Gal4-VP16 reporter inhibition counter-screen | hit rate 3.5% among 310,000 | Drosophila S2 Gal4-VP16 UAS-luciferase, luminescence, 20 h | Potency, µM (highest dose often 53.6 µM), hits mostly inhibitors;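 further: Gal4-VP16 expression switched on by copper sulfate through the metallothionein promoter; nearly all actives have a fitted effect of over 50% in size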
TDP1 cell CPT – growth inhibition of DT40 Tdp1-/-;hTDP1 cells with camptothecin (screen for TDP1 inhibitors); chicken DT40 Tdp1-/-;hTDP1 cells + 20 nM CPT, ATP luminescence, 48 h; hit rate 12% among 420,000; Potency, µM (top dose mostly 46.2 µM), actives largely listed as inhibitors; further: nearly all actives have a fitted effect of over 55% in size
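Chicken DT40 Tdp1-/- cells complemented with human TDP1, 400 cells/well, exposed to compounds plus 20 nM camptothecin for at least 48 h at 37 C; viability read as ATP content by CellTiter-Glo luminescence.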
RORgamma inh – inhibitors of mouse ROR gamma transcriptional activity | hit rate 5.4% among 310,000 | Potency, µM (highest dose often 53.6 µM), usual class: inhibitors | P51450 | Drosophila S2 Gal4-RORgamma UAS-luciferase reporter, 20 h; further: nearly all actives have a fitted effect of over 60% in size
Target sequence (P51450 whole entry, looked up, the tested form may be a part): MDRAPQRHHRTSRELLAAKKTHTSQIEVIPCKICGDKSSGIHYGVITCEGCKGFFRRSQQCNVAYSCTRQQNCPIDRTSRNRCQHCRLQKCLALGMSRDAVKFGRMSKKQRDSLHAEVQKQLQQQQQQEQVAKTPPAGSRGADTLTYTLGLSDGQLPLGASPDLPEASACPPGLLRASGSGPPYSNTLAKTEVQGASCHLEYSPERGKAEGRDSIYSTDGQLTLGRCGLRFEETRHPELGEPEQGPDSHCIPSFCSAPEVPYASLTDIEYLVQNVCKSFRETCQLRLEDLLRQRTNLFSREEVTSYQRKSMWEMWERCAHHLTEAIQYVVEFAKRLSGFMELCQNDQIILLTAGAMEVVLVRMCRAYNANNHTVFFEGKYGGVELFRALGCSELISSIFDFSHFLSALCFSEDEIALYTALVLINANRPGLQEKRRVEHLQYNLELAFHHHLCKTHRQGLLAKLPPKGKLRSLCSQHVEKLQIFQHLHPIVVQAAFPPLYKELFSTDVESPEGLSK
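Read-out: Photinus luciferase luminescence; inhibitors lower reporter signal. Insect Schneider cells with Gal4-ROR gamma fusion under metallothionein promoter, UAS reporter; 700 uM final copper sulfate induction, 20 hr, ambient temperature.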
TDP1 block – inhibitors of human tyrosyl-DNA phosphodiesterase TDP1. Potency, µM (top dose mostly 130 µM), most hits filed as inhibitors. hit rate 0.28% among 350,000. recombinant TDP1, AlphaScreen DNA substrate cleavage; further: nearly all actives have a fitted effect of over 40% in size
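AlphaScreen read-out: signal falls as enzyme removes the 3' tyrosine-FITC from a 5'-biotinylated DNA oligo (15 nM, 5 min, RT). Enzyme was E. coli-made recombinant Tdp1 at 1 nM, exposed to compound for 15 min beforehand; beads 10 ug/ml, 10 min.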
DT40 TDP1 no CPT – qHTS for Inhibitors of human tyrosyl-DNA phosphodiesterase 1 (TDP1): qHTS in cells in absence of CPT; hit rate 15% among 420,000; DT40 Tdp1-/- hTDP1 cells, no CPT, ATP luminescence, 48 h; Potency, µM (titrated, usually from 46.2 µM), actives largely listed as inhibitors; further: nearly all actives have a fitted effect of over 55% in size
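DT40 Tdp1-/-;hTDP1 cells, no CPT (DMSO vehicle only), 400 cells/well; compounds pin-transferred; ≥48 hr, 37 °C; CellTiter-Glo 30 min RT dark, luminescence read.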
Numbers stand for hits; . = inactive; ? = inconclusive; / = no result shown; [ ] = remark or other dose. Most compounds without a hit are left out; they make up all but 19% or so of the library. The call rests on the fitted dose curve; in most records, active means well fitted curve in the direction sought with a large enough effect; inconclusive means small, poorly fitted or top-dose-only effect, or another doubt; inactive means no such curve, though single readings can be large; an effect the other way counts as inactive or inconclusive.

SMILES | VP16 counter | TDP1 cell CPT | RORgamma inh | TDP1 block | DT40 TDP1 no CPT
CCOC(=O)Cc1csc(SCC(=O)Nc2cccc(Cl)c2)n1 | . | ? | . | . | 14.6µM
CCOc1ccc(S(=O)(=O)n2c(C)nc3ccccc32)cc1 | . | ? | . | . | 21µM
CC(=O)Oc1ccc(N2C(=O)c3cccc4c([N+](=O)[O-])ccc(c34)C2=O)cc1 | ? | 3.7µM | ? | / | 5.8µM
COc1ccc2c(-c3cc4ccc(OCc5ccc(F)cc5)cc4oc3=O)cc(=O)oc2c1 | . | 7.3µM | . | . | 12µM
COc1ccc(OCCn2c(C3CC(=O)N(c4ccc(F)cc4)C3)nc3ccccc32)cc1 (configuration not stated) | / | 16µM | / | . | 18µM
Cc1cc(/C=N/O)c(C)n1-c1ccc(Br)cc1 | . | . | ? | . | ?
CCN(Cc1cc(OC)c(OC)c(OC)c1)C(=S)Nc1cccc(SC)c1 | . | ? | . | . | 23µM
COc1cc(C2NC(=S)NC(C)=C2C(=O)Nc2cc(C)cc(C)c2)ccc1O (configuration not stated) | . | . | . | . | .
O=C(c1cccc(F)c1)N1CCC2(CC1)CN(c1cccc(-c3ccccc3)c1)C2 | ? | ? | . | / | 16µM
Brc1ccc(-n2nc(-c3ccccc3)c3cnc4cc5c(cc4c32)OCO5)cc1 | / | . | / | . | .
COc1ccc(N2CCN(C(=O)CCNS(=O)(=O)c3ccc4c(c3)CCN4C(=O)C3CC3)CC2)cc1 | / | 13µM | / | . | 18µM
Cc1cccc(/C=C/c2nc3ccccc3c(=O)n2Cc2ccccc2)c1 | . | ? | . | . | ?
O=C(CN1CCN(S(=O)(=O)N2CCCCC2)CC1)Nc1cc(Cl)cc(Cl)c1 | . | . | . | . | ?
COc1cc(CC(=O)Nc2cccc(SC)c2)cc(OC)c1OC | ? | ? | ? | . | 10µM
Cc1ccc(CNc2nc(C)nc3sc4c(c23)CCC4)cc1 | . | 23µM | . | . | 18µM
Cc1ccc2c(c1)-c1c(cnn1CC(=O)N1CCN(c3cc(Cl)ccc3C)CC1)CO2 | / | ? | / | . | ?
O=C1Nc2ccc(Br)cc2/C1=N\N=C\C1=C(N2CCOCC2)C(=C/c2ccccc2)/CC1 | / | ? | / | / | 10.3µM
CC(Sc1nnc(NC2CCCCC2)s1)C(=O)Nc1ccc2c(c1)C(=O)c1ccccc1C2=O (configuration not stated) | . | ? | . | . | 21µM
COc1ccccc1NC(=O)/C=C/c1ccc2c(c1)OCO2 | .[10 µM] | 16µM | . | . | ?
COc1ccc2sc(-c3ccc(N(C)C)cc3)c(C#CC(C)(C)O)c2c1 | / | 8.2µM | / | . | 8.2µM
CC(C)[C@@H]1NC(=O)N(c2ccc(Oc3ccccc3)cc2)C1=O | . | ? | ? | . | ?
Fc1ccccc1-c1csc(=Nc2cccnc2)n1CC1CCCO1 (configuration not stated) | 7.1µM | ? | ? | . | ?
C[C@@H]1CN([C@@H](C)CO)C(=O)c2cc(C#Cc3cccc(F)c3)cnc2O[C@@H]1CN(C)CC1CCOCC1 | / | 16µM | / | / | ?
OCCOCCn1c(C(CO)Nc2nc(-c3cccc(Br)c3)cs2)nc2ccccc21 (configuration not stated) | / | ? | / | / | 18µM
CCN(C(=O)Cn1ncc2c(=O)oc3ccccc3c21)c1ccccc1F | / | . | / | . | ?
SMILES | VP16 counter | TDP1 cell CPT | RORgamma inh | TDP1 block | DT40 TDP1 no CPT
Cc1ccc(CNC(=O)c2cc(S(=O)(=O)N3CCCCC3)cn2C)cc1 | / | ? | / | . | 21µM
Cc1ccc(C)c(NC(=O)c2ncn[nH]2)c1 | . | . | . | . | .
CC(=O)NS(=O)(=O)c1ccc(NC(=O)c2ccc(Br)o2)cc1 | . | . | . | . | .
Cc1noc(C)c1COc1ccc(C(=O)Nc2ccccc2)cc1 | . | . | . | . | .
COc1ccccc1N1CC(C(=O)Nc2ccc(C)c(S(=O)(=O)N3CCOCC3)c2)CC1=O (configuration not stated) | / | . | / | . | .
CCCSC1=NC2(CCN(C(=O)NC3CCCCC3)CC2)N=C1c1ccc(C)cc1 | / | . | / | . | .
COC(=O)CSc1cccc2c1C(=O)CC2c1ccccc1 (configuration not stated) | . | . | . | / | .
CCC(=NNC(=O)c1ccc2c(c1)nc(C)n2CC)c1cc(F)ccc1O | / | 13µM | / | . | 12µM
CC(C(=O)Nc1nc(-c2ccc(F)c(F)c2)cs1)N1C(=O)C2CC=CCC2C1=O (configuration not stated) | / | ? | / | . | 23µM
COc1ccc(C(=O)Nc2ccccc2-c2nnn(CC(=O)N3CCOCC3)n2)cc1 | . | . | . | . | ?
C[C@H](CO)N1C[C@H](C)[C@@H](CN(C)Cc2ccncc2)Oc2ncc(Br)cc2C1=O | / | . | / | / | .
COc1ccc(-c2cc(C(=O)NCc3ccco3)c3ccccc3n2)c(OC)c1 | . | ? | . | 8.9µM | ?
CCOC(=O)[C@H]1[C@H]2COc3ccc(Br)cc3[C@@H]2N2C(=O)c3cc(Br)ccc3NC(=O)[C@@]12C | / | ? | / | . | 18µM
COc1cccc(C#CC2=CC(=O)CC(C)(C)C2)c1 | / | 5.8µM | / | / | 2.91µM
Cc1ccc(S(=O)(=O)N2CCCc3cc(NS(=O)(=O)c4cccc(Cl)c4)ccc32)cc1 | / | 20.6µM | / | . | 20.6µM
Nc1cc2c(cc1Br)-c1ccccc1C2=NO | / | 26µM | / | / | ?
CC(=O)Nc1ccc(S(=O)(=O)NCc2ccc(C)cc2)cc1 | . | ? | . | . | ?
Cc1c(NC(=O)C(C)OC(=O)c2sc3ccccc3c2Cl)c(=O)n(-c2ccccc2)n1C (configuration not stated) | . | . | . | . | .
COc1ccc(C)cc1NC(=O)ON=C1CCCCC1 | / | . | / | / | .
CC(C)CCc1c(O)nc(SCC(=O)N2CCCCCC2)[nH]c1=O | . | / | . | . | /
c1ccc(-c2nc(CSc3nnc(-c4cccs4)o3)cs2)cc1 | . | . | . | . | .
CC(=O)c1c(C)[nH]c(C(=O)NCc2ccccc2Cl)c1C | . | ? | . | . | ?
COc1cc(NC(=O)CN(c2ccc(C)cc2)S(=O)(=O)c2c(C)noc2C)cc(OC)c1 | ? | 18µM | . | . | 7.3µM
Cc1c(-c2nc(N)nc(Nc3ccc(F)cc3)n2)oc2ccccc12 | . | ? | . | . | ?
Cc1ccc(Cl)cc1-n1nnc(-c2nsc(NC(=O)c3ccccc3Cl)n2)c1C | / | ? | / | . | ?
COC(=O)c1c(NC(C)=O)csc1C | . | . | . | . | .
CCN(CC)S(=O)(=O)c1ccc(NC(=O)C2CCCN(C(=O)c3ccc(Cl)cc3)C2)cc1 (configuration not stated) | . | 16µM | .[10 µM] | . | 23µM
Cc1ccc(-c2nnc(Nc3ccc(Cl)c(Cl)c3)c3ccccc23)cc1S(=O)(=O)NCCO | / | 18µM | / | .[12.3 µM] | 18µM
CC[C@H]1OC(=O)[C@H](C)[C@@H](O[C@H]2C[C@@](C)(OC)[C@@H](O)[C@H](C)O2)[C@H](C)[C@@H](O[C@@H]2O[C@H](C)C[C@H](N(C)C)[C@H]2O)[C@](C)(O)C[C@@H](C)C(=NOCOCCOC)[C@H](C)[C@@H](O)[C@]1(C)O | . | ? | . | / | 7.31µM
COc1cccc(CC2(CO)CCCN(Cc3ccc(CO)o3)C2)c1 (configuration not stated) | . | . | . | . | .
